This is a sample that favours compounds with a hit; in the whole collection about 12% have one here.
Shiga inhibitor = inhibitors of Shiga toxin in Vero cells; AID 2315; hit rate 9.2% among 290,000; inhibition, % at 38.7 µM; Vero cells, Shiga toxin protein synthesis inhibition reporter; in the data active = inhibition mostly above about 28%, no sharp cut-off; inactive = mostly below about 43%; note: 0% is about no effect
MARV entry inh = Marburg virus entry inhibition; Marburg virus pseudotyped entry inhibition, cell reporter; Potency, µM (doses to about 37.8 µM), for inactives: at the top dose activity change, negative = inhibition, hits mostly inhibitors; hit rate 1.8% among 300,000; AID 540276; calls by dose curve; tested in HEK293 cells; note: potency is the fitted concentration of half-maximal effect; % is set by controls: 0 for no effect and ±100 for the full control effect
Lassa entry inh = blocks Lassa virus binding to or entry into cells. AID 540256. Potency, µM (top dose mostly 37.9 µM), inactives show at the highest dose activity change, negative = inhibition, usual class: inhibitors. hit rate 1.2% among 300,000. Lassa virus pseudotype entry inhibition, cell reporter; calls by dose curve; tested in HEK293 cells; note: potency is the fitted concentration of half-maximal effect; % is set by controls: 0 for no effect and ±100 for the full control effect; nearly all actives have a fitted effect of over 50% in size
CHX counter = affects cycloheximide protein synthesis inhibition readout, counter-screen. cell reporter, cycloheximide protein synthesis inhibition counterscreen. max response, %. hit rate 12% among 300,000. AID 2314; in the data active = max response mostly above about 13%, no sharp cut-off; inactive = mostly below about 14%; note: read at 38.3 µM for the half of the compounds with a filed dose; 0% is about no effect
* hit, by the source's call; ? = inconclusive; . = not tested or not shown; + = active, no number; [ ] = another dose, or the depositor's remark.

SMILES	Shiga inhibitor	MARV entry inh	Lassa entry inh	CHX counter
COC(=O)c1cc(C(=O)N2CCN(c3cccc(C)c3C)CC2)cc([N+](=O)[O-])c1	-11	4.5µM*	-23%	-3
Cc1cc(C)n(CCNc2nc3nonc3nc2N2CCCCC2)n1	-8	1%[46.1 µM]	?	-2
Cc1ccc(C(=O)NCC(=O)OCC(=O)Nc2cc(C)c(C)cc2[N+](=O)[O-])cc1	8	16%	16%	6
O=C(Nc1ccc(NC(=O)c2cccs2)cc1)c1ccc(Br)cc1	.	.	11%[46.1 µM]	.
CNc1ccc(Br)cc(C(=O)/C=C/c2ccc3c(c2)OCO3)c1=O	74	-32%	?	25*
CC(C)Oc1ccc(C2CC(=O)N(c3cccc(/C=C/C(=O)O)c3)C2=O)cc1 (stereo not drawn)	-1	25%[46.1 µM]	6%[46.1 µM]	1
Cc1[nH]c2ccccc2c1N=Nc1c(C)n(C)n(-c2ccccc2)c1=O	2	?	-28%[46.1 µM]	10
CCn1c(SCC(=O)O)nnc1-c1ccccc1OC	103*	-3%[46.1 µM]	23%[46.1 µM]	49*
O=C(COC(=O)c1c2ccccc2cc2ccccc12)NCC(F)(F)F	-4	-3%	-14%	-1
O=C(CSc1ncnc2ccccc12)NCc1ccco1	-4	9%	0%	1
O=C1C2C(C(=O)N1/N=C/c1cccc([N+](=O)[O-])c1)C1C=CC2C12CC2 (stereo not drawn)	75*	37%	?	52*
S=C(NCCc1cccc(Cl)c1)NCc1ccccc1	33	.	.	25*
O=C(Nc1cc([N+](=O)[O-])ccc1F)c1ccc2ccccc2c1	4	?	?	5
COC(=O)/C=C/c1ccsc1NC(C)=O	-4	4%	3%	-2
COc1ccc(C(=O)Nc2ccncc2)c(OC)c1	14	-10%[46.1 µM]	-19%	12
CCc1cccc2c(-c3ccccc3)nc(SCC(=O)Nc3ccccc3)nc12	.	2%[46.1 µM]	8%[46.1 µM]	.
Cc1nn(-c2ccc(N3CCCC3)nn2)c(C)c1CCC(=O)N1CCN(c2ccccc2F)CC1	.	.	-1%[46.1 µM]	.
N/C(=N\OC(=O)c1cccs1)c1ccccc1	80*	?	?	35*
Cc1ccc(CC(=O)O/N=C(\N)c2ccccn2)cc1	84*	.	.	82*
CCN(CC)c1ccc(C=C2C(=O)OC3(CCCCC3)OC2=O)cc1	-5	0%[46.1 µM]	8%[46.1 µM]	8
Cc1cc(C(=O)Nc2ccc(Cl)cc2)on1	58*	0%[46.1 µM]	10%[46.1 µM]	23*
Cc1ccc(-c2nnc(COC(=O)c3ccco3)o2)cc1	60*	.	.	38*
Cc1ccc(Cl)cc1NC(=O)Cn1cc2c(n1)CCCCC2	.	-22%[46.1 µM]	-2%[46.1 µM]	.
CC1=NN(C(N)=S)C(=O)C1N=Nc1ccc(O)cc1 (stereo not drawn)	32*	?	?	24*
COc1ccc(NC2=CC(=O)CC(c3ccccc3)C2)cc1 (stereo not drawn)	-8	-1%[46.1 µM]	?	22*
SMILES	Shiga inhibitor	MARV entry inh	Lassa entry inh	CHX counter
CC(NC(=O)c1ccc2c(c1)N(Cc1cccc(F)c1)C(=O)c1ccccc1S2)c1ccccc1 (stereo not drawn)	.	.	2%[46.1 µM]	.
O=C(Nc1cc(F)ccc1F)c1cc2nc(-c3ccco3)cc(C(F)(F)Cl)n2n1	.	.	-2%[46.1 µM]	.
CC(C)CNC(=O)CC(=O)N/N=C/c1cccs1	3	7%	3%	-3
Cc1cn2c(=O)cc(COc3ccccc3NC(=O)c3ccc(Cl)cc3)nc2s1	.	-8%[46.1 µM]	4%[46.1 µM]	.
O=C(COC(=O)c1ccc2ccccc2c1O)NCC(F)(F)F	69*	.	.	22*
Cc1ccc(C)c(NC(=O)CCC(=O)N/N=C/c2ccc3c(c2)OCO3)c1	42	7%[46.1 µM]	2%	20*
CN1C(=O)CC(c2ccco2)Sc2ccccc21 (stereo not drawn)	24	-8%	11%	0
CCNc1nc(OC)nc(N(OC)S(=O)(=O)c2ccc(C)cc2)n1	-6	.	.	-6
COc1ccc(Cn2nnc(C(=O)Nc3ccc4c(c3)OCCO4)c2N)cc1Br	27	.	.	17*
Nc1c(C(=O)Nc2ccccc2)sc2nc3c(cc12)CN(Cc1ccccc1)CC3	.	8%[46.1 µM]	-1%[46.1 µM]	.
O=C(CCCN1C(=O)/C(=C\c2cccc(Br)c2)SC1=S)Nc1cccnc1	-10	4.5µM*	?	-3
COc1ccc(-c2oc3ccccc3c(=O)c2OCC(=O)O)cc1	-13	15%[46.1 µM]	0%	2
CC(NC(=O)Nc1ccc(Cl)cc1)C1CCCO1 (stereo not drawn)	20*	17%[46.1 µM]	3%	8
Cc1ccccc1Nc1cc(C(=O)NCc2cccs2)c2ccccc2n1	.	-14%[46.1 µM]	-17%[46.1 µM]	.
CCOc1ccc2nc(NC(=O)c3cnccn3)sc2c1	62*	?	1%	32*
Cc1cc(OCC(=O)Nc2ccccn2)c2c(C)cc(=O)oc2c1	16	0%[46.1 µM]	20%[46.1 µM]	21
C/C(=N\NC(=O)c1ccccc1)c1ccc(N2CCOCC2)cc1	54*	6%	1%	58*
CCOC(=O)c1ccc(NC(=O)N2CCc3ccccc3C2)cc1	19	.	.	30*
CCc1c(C(=O)OCc2ccccc2)[nH]c(C)c1C	67*	-30%[46.1 µM]	1%	43*
O=C(Nc1cccc(Cl)c1)NC1CCN(C2CCCCC2)C1 (stereo not drawn)	.	?	-13%[46.1 µM]	-2
CC(C)c1ccc(NC(=S)Nc2ccc3cn[nH]c3c2)cc1	73*	?	0%	22*
Cn1cc(Br)c(-c2cccc(NC(=O)CCC(=O)O)c2)n1	-3	-8%[46.1 µM]	4%	-3
Cc1nnnn1/C(=C\c1ccccc1)C(=O)OCC(=O)NC1CCCCC1	.	11µM*	?	.
CC1Cc2nc(SCC(=O)Nc3nc4ccccc4s3)n(C)c(=O)c2S1 (stereo not drawn)	3	.	.	-4
Fc1ccc(-c2nnsc2Sc2ccccn2)cc1	67*	?	-2%[46.1 µM]	34*
SMILES	Shiga inhibitor	MARV entry inh	Lassa entry inh	CHX counter
Cn1cccc1C(=O)OCC(=O)Nc1sccc1C#N	.	0%	?	.
CC(C)(C)NC(=O)/C=C/c1cccc(C(F)(F)F)c1	16	?	19%	14*
Cc1ccc(-n2ncc3c(SCc4cccc(C)c4)ncnc32)cc1	12	?	2%	8
COc1ccc(C2=NN(C(=O)CN3CCOCC3)C(c3nc4ccccc4[nH]3)C2)cc1 (stereo not drawn)	105*	8%[46.1 µM]	-23%	56*
CCn1c(=O)c2sccc2n2c(CCCC(=O)N3CCN(c4ccc(OC)cc4)CC3)nnc12	.	.	-11%[46.1 µM]	.
COc1ccc(CNCC(=O)Nc2cc(OC)cc(OC)c2)cc1	-12	.	.	-3
CC(=O)c1ccc(OCCn2cnc3ccccc32)cc1	38	?	-2%	9
Cc1nn(C)c(C)c1-c1cccc2c1CCC(N(C)C)C2 (stereo not drawn)	14	.	.	-1
COC(=O)Nc1ccc2c(c1)Nc1ccccc1CC2	.	?	5%[46.1 µM]	+
Cc1[nH]c2ccccc2c1N=Nc1cc(C(=O)O)cc(C(=O)O)c1	42	2%[46.1 µM]	-6%[46.1 µM]	5
Cc1csc(NC(=O)CSc2nc3ccccc3c(=O)[nH]2)n1	-16	4.6µM*	?	6
CCOC(=O)c1ccc(N2C(=O)c3n[nH]c(-c4cccs4)c3C2c2cccc(OC)c2)cc1 (stereo not drawn)	.	10µM*	?	.
O=C(Nc1cccc(Cl)c1)OCc1cncs1	29	?	7%	1
O=S(=O)(NCc1csc(-c2cccs2)n1)c1ccccc1	41	15%[46.1 µM]	-1%	6.7*
Cc1ccc(C(c2nnnn2C2CCCC2)N2c3ccccc3CC2C)cc1 (stereo not drawn)	22	-17%	1%	13
